# Reference: PubChem BioAssay (NCATS)
# Results filed as inconclusive are left out. Where a call stands in place of a potency, no number is given. Calls of active or inactive are those of the source. Unless noted, the call rests on the fitted dose curve; in most records, active means well fitted curve in the direction sought with a large enough effect; inconclusive means small, poorly fitted or top-dose-only effect, or another doubt; inactive means no such curve, though single readings can be large; an effect the other way counts as inactive or inconclusive.
# Columns and labels:
# [1] = biological target: Cytochrome P450 3A4 (Homo sapiens) (UniProt P08684); experiment: qHTS Assay for Inhibitors and Substrates of Cytochrome P450 3A4 (AID 884); further: nearly all actives have a fitted effect of over 50% in size
# How it was run: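 Luminescent readout of luciferin produced by CYP3A4 (20 nM) dealkylation of Luciferin-PPXE, 25 uM (its KM). NADPH-driven reaction ran 60 min at RT after 10 min compound preincubation; data scaled to 57 uM ketoconazole as 100% inhibition.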
# [2] = Confirmation and Secondary Assay for Modulators of Hemoglobin Beta Chain Splicing at IVS2 654 locus (AID 910);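 further: per-well total GFP intensity by laser scanning cytometry after 2-day treatment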
# How it was run: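 HeLa cells stably carrying EGFP interrupted by mutant beta-globin IVS2-654 intron (CMV-driven) were treated with compound for 2 days at 37C; corrected splicing was scored as total peak GFP intensity per well (488 nm excitation, 500-520 nm emission).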
# [3] = Confirmation and Secondary Assay for Modulators of Hemoglobin Beta Chain Splicing at IVS2 705 locus (AID 930);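 further: HeLa cells stably expressing the EGFP-705 splicing reporter; GFP fluorescence per well restored by corrected splicing of the IVS2-705 intron in EGFP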
# How it was run: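 Fluorescence gain (488 nm laser, 500-520 nm PMT) reflects restored correct splicing of a mutant IVS2-705 intron inside EGFP in stably transfected HeLa cells after 2-day compound treatment.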
# [4] = qHTS Assay for Lipid Storage Modulators (AID 1519; calls by dose curve); conditions: Drosophila S3 cells, BODIPY lipid droplet/cell ratio, laser cytometry, cells loaded with oleic acid
# How it was run: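 Cells seeded at 5,000 per well were treated with compounds over a concentration series and loaded with oleic acid (400 uM, as added). Lipid droplet fluorescence (488 nm excitation, 500-530 nm channel) was read by laser-scanning cytometry and normalized to 20 uM Triacsin C.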
# [5] = biological target: Ubiquitin carboxyl-terminal hydrolase 1 (Homo sapiens) (UniProt O94782); experiment: Inhibitors of USP1/UAF1: Pilot qHTS (AID 504865); further: potency means the concentration at half of the fitted maximal effect; nearly all actives have a fitted effect of over 35% in size
# How it was run: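 Kinetic fluorescence assay: 1nM USP1/UAF1, 15 min compound preincubation, then 150nM Ub-Rho; 480/540 nm.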
# [6] = tested on: Zika virus NS2B-NS3 protease (unlinked complex); experiment: Confirmatory screen GU AMC qHTS for Zika virus inhibitors (AID 1347153); further: nearly all actives have a fitted effect of over 70% in size; further: potency means the concentration at half of the fitted maximal effect
# How it was run: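 Noncovalent NS2B hydrophilic domain/NS3 protease complex (25 nM) in 10 mM Tris-HCl pH 8.0, 0.01% Tween 20 was preincubated 15 min at room temperature with compounds. Then 10 µM AMC substrate (Km 18.3 µM) was added; fluorescence was read over 15 min and fitted to a 4-parameter Hill equation.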
# [7] = Confirmatory screen NINDS Rhodamine qHTS for Zika virus inhibitors (AID 1347161); further: nearly all actives have a fitted effect of over 60% in size; further: potency means the concentration at half of the fitted maximal effect;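 on activity change, negative = inhibition: purified Zika NS2B-NS3 protease with linked NS2B cofactor domain and Rhodamine110 peptide substrate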
# How it was run: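 Kinetic fluorescence (Ex 480 nm, Em 540 nm) over 15 min with 1.5 microM Rhodamine110 peptide and 25 nM linked protease.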
# [8] = tested on: Zika virus NS2B-NS3 protease (linked); experiment: 384 well plate NINDS AMC confirmatory qHTS for Zika virus inhibitors (AID 1347163); further: potency means the concentration at half of the fitted maximal effect; nearly all actives have a fitted effect of over 50% in size
# How it was run: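 Enzyme (5, 30 or 60 nM final) first met test compounds for ~15 min. The AMC-tagged peptide Ac-VKTGKR-AMC followed at 30 microM. Fluorescence was then recorded at 25 min and scaled against no-enzyme and no-inhibitor wells.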
# [9] = tested on: Zika virus NS2B-NS3 protease (linked construct); experiment: 384 well plate NINDS Rhodamine confirmatory qHTS for Zika virus inhibitors (AID 1347164); further: potency means the concentration at half of the fitted maximal effect; nearly all actives have a fitted effect of over 65% in size
# How it was run: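 Compounds are incubated about 15 minutes with linked protease (5, 30 or 60 nM final). Rhodamine 110-tagged Ac-LKRR substrate (10 microM final) is added and fluorescence measured after 25 minutes.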
# [10] = Vero cells viability qHTS for Zika virus inhibitors (AID 1347167)
# How it was run: (§1)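 To flag cytotoxic protease inhibitors, viability is measured by ATP-dependent luminescence (CellTiter Glo) after cells attached overnight receive compound for 24 to 48 hours in DMEM with 4% FBS.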
# [11] = HepG2 cells viability qHTS for Zika virus inhibitors (AID 1347168); further: potency means the concentration at half of the fitted maximal effect
# How it was run: as §1
# [12] = Primary qHTS for small molecule stabilizers of the endoplasmic reticulum resident proteome: Secreted ER Calcium Modulated Protein (SERCaMP) assay (AID 1508630)
# How it was run: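 The SH-SY5Y reporter protocol was run at 3 concentrations up to 38.3 uM (primary) or 11 concentrations (follow-up): 16 h compound, 100 nM thapsigargin for 4 h, then extracellular luciferase luminescence.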
# [13] = biological target: Rap guanine nucleotide exchange factor 3 (Homo sapiens) (UniProt O95398); experiment: Confirmatory qHTS for antagonist of cAMP-regulated guanine nucleotide exchange factor 3 (EPAC1) (AID 1645880); further: potency means the concentration at half of the fitted maximal effect; nearly all actives have a fitted effect of over 55% in size
# How it was run: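 Released BODIPY-GDP fluoresces less than Rap1-bound BODIPY-GDP; the signal is followed at 480/540 nm at 5-min intervals over 30 min, after 5 min at room temperature. Reactions contain 100 nM EPAC1, 250 nM RAP1B-BODIPY-GDP and 50 uM GDP; results are normalized to ATA and DMSO.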
# [14] = biological target: Rap guanine nucleotide exchange factor 3 (Homo sapiens) (UniProt O95398); experiment: Confirmatory qHTS for agonist of cAMP-regulated guanine nucleotide exchange factor 3 (EPAC1) (AID 1645881);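 further: EPAC1 catalysed release of BODIPY-GDP from Rap1B seen as fluorescence loss; nearly all actives have a fitted effect of over 75% in size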
# [15] = biological target: Rap guanine nucleotide exchange factor 4 (Homo sapiens) (UniProt Q8WZA2); experiment: Confirmatory qHTS for agonist of cAMP-regulated guanine nucleotide exchange factor 4 (EPAC2) (AID 1645884);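 further: nucleotide exchange releases bodipy-GDP from Rap1 and this lowers its fluorescence; nearly all actives have a fitted effect of over 65% in size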
# [16] = biological target: Rap guanine nucleotide exchange factor 4 (Homo sapiens) (UniProt Q8WZA2); experiment: Confirmatory qHTS for antagonist of cAMP-regulated guanine nucleotide exchange factor 4 (EPAC2) (AID 1645885); further: nearly all actives have a fitted effect of over 25% in size
# [17] = tested on: Zika virus NS2B-NS3 protease (linked construct); experiment: Confirmatory screen NINDS AMC qHTS for Zika virus inhibitors (AID 1347152);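 further: AMC fluorescence gain from cleaved Bz-Nle-KRR-AMC substrate over 15 min; top concentration of the series differs between compounds; nearly all actives have a fitted effect of over 70% in size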
# How it was run: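 In this dose-response qHTS, AMC release from 10 microM Bz-Nle-KRR-AMC by 1 nM linked protease is measured over 15 minutes (about 20% conversion) at pH 8.0. Percent inhibition is fitted to a 4-parameter Hill curve.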
# [18] = Tertiary RLuc qRT-PCR qHTS assay for Zika virus inhibitors (AID 1347169); further: nearly all actives have a fitted effect of over 55% in size; further: potency means the concentration at half of the fitted maximal effect; on activity change, negative = inhibition: top concentration of the series differs between compounds
# How it was run: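 Orthogonal cell-based infection assay using recombinant ZIKV-RLuc (Cambodian) in Vero cells; compound added prior to virus at MOI 1-2. Incubation lasts 48-72 hrs at 37 degrees C before live-cell Renilla substrate is added and luminescence measured.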
# [19] = tested on: Zika virus NS2B-NS3 protease; experiment: Primary screen GU AMC qHTS for Zika virus inhibitors (AID 1347154); further: nearly all actives have a fitted effect of over 70% in size
# How it was run: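 Unlinked Zika NS2B hydrophilic domain/NS3 protease domain noncovalent complex (25 nM final) in 10 mM Tris-HCl pH 8.0, 0.01% Tween 20, with AMC peptide substrate. Fluorescence (ex 340, em 450 nm) change over 15 min, room temperature; percent inhibition fitted to 4-parameter Hill equation.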
# [20] = biological target: Cytochrome P450 1A2 (Homo sapiens) (UniProt P05177); experiment: p450-cyp1a2 (AID 410; calls by dose curve; further: potency means the concentration at half of the fitted maximal effect)
# How it was run: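 20nM CYP1A2, 100uM Luciferin-ME (=Km), 100mM KPO4; cpd 10 min RT; +NADPH regen, 60 min RT; stop/detect 20 min; luminescence. Normalized to furafylline 57 uM = full inhibition.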
# [21] = biological target: Glucocorticoid receptor (Homo sapiens) (UniProt P04150); experiment: GR-GFP Redistribution (AID 450;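 active means compounds whose dose series gives a full or clear partial fitted curve of increased nuclear translocation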; further: potency means the concentration at half of the fitted maximal effect); conditions: U2OS GR-GFP nuclear translocation, laser cytometry, 2 h
# [22] = biological target: Glucocorticoid receptor (Homo sapiens) (UniProt P04150); experiment: GR-EFC Redistribution (AID 451; calls by dose curve; further: potency means the concentration at half of the fitted maximal effect); conditions: CHO-K1 GR-EFC translocation, beta-gal luminescence, 2 h
# How it was run: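 CHO-K1 cells stably expressing nuclear-localized β-gal enzyme acceptor and GR fused C-terminally to the enzyme donor fragment; ligand-driven nuclear translocation restores β-gal by complementation. Compounds titrated up to 46 uM final, 2 h at 37 °C; luminescence read.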
# [23] = biological target: Cytochrome P450 3A4 (Homo sapiens) (UniProt P08684); experiment: qHTS Assay for Activators of Cytochrome P450 3A4 (AID 885); further: nearly all actives have a fitted effect of over 65% in size
# How it was run: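 CYP3A4 activity: Luciferin-PPXE O-dealkylation, 25uM substrate, 200mM KPO4, RT throughout. Read-out is luciferase luminescence; higher values reflect activation.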
# [24] = ZIKV-mCherry secondary qHTS for Zika virus inhibitors (AID 1347158); further: potency means the concentration at half of the fitted maximal effect; on activity change, negative = inhibition: top concentration of the series differs between compounds
# How it was run: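 Read-out is percent infection: mCherry-positive Vero cells (nuclear-proximal intensity >450 RFU, 3 SD above negative controls) counted by high-content imaging of Hoechst-stained, PFA-fixed wells after 48-72 h with ZIKV-mCherry at MOI 1 and compound.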
# [25] = biological target: Glutathione peroxidase 1 (Homo sapiens) (UniProt P07203); experiment: Primary qHTS Assay for Inhibitors of Recombinant Selenoprotein Glutathione Peroxidase 1 (GPX1) (AID 1845191); further: nearly all actives have a fitted effect of over 65% in size
# How it was run: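 GPX1 10 nM, GR 100 nM, GSH 1 mM, NADPH 0.5 mM, CHP 0.5 mM (final). 30-min cpd preincubation, RT. Ex340/Em450 read t=0, t=15 min.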
# Cytochrome P450 3A4 (Homo sapiens), sequence (P08684 whole entry, looked up): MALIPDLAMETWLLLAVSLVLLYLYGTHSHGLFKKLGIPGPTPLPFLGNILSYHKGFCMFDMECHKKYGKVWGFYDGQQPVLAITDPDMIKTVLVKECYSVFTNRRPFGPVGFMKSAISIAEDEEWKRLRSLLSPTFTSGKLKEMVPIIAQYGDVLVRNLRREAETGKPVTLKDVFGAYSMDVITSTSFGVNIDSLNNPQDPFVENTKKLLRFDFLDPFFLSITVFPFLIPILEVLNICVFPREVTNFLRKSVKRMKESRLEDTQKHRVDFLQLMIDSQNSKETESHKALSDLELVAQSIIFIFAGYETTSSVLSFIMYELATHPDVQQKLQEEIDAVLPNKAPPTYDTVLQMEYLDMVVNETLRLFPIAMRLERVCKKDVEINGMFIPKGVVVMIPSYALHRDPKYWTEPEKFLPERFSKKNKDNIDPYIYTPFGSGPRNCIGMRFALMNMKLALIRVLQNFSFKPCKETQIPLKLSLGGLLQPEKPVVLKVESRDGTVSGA
# Glucocorticoid receptor (Homo sapiens), sequence (P04150 whole entry, looked up, the tested form may be a part): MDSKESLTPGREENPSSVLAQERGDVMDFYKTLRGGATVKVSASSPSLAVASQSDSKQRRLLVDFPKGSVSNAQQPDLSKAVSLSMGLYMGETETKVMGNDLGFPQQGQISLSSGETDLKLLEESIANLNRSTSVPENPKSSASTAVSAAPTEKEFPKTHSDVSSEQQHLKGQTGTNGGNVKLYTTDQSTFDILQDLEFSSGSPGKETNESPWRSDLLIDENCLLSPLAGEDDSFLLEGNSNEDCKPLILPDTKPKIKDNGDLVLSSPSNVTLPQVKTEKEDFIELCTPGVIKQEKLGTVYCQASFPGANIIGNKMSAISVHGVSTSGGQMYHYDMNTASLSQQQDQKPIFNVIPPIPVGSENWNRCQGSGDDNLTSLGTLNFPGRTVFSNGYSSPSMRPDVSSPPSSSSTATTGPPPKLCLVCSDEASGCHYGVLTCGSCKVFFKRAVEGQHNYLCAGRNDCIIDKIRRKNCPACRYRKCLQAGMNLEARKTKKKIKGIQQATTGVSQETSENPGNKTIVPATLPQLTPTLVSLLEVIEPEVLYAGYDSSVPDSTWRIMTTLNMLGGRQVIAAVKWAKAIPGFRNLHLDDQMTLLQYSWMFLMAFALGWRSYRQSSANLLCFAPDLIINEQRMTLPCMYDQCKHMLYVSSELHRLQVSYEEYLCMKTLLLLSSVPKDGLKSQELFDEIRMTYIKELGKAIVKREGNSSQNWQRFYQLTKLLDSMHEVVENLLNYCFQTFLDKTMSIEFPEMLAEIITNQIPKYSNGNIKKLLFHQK
# Rap guanine nucleotide exchange factor 3 (Homo sapiens), sequence (O95398 whole entry, looked up): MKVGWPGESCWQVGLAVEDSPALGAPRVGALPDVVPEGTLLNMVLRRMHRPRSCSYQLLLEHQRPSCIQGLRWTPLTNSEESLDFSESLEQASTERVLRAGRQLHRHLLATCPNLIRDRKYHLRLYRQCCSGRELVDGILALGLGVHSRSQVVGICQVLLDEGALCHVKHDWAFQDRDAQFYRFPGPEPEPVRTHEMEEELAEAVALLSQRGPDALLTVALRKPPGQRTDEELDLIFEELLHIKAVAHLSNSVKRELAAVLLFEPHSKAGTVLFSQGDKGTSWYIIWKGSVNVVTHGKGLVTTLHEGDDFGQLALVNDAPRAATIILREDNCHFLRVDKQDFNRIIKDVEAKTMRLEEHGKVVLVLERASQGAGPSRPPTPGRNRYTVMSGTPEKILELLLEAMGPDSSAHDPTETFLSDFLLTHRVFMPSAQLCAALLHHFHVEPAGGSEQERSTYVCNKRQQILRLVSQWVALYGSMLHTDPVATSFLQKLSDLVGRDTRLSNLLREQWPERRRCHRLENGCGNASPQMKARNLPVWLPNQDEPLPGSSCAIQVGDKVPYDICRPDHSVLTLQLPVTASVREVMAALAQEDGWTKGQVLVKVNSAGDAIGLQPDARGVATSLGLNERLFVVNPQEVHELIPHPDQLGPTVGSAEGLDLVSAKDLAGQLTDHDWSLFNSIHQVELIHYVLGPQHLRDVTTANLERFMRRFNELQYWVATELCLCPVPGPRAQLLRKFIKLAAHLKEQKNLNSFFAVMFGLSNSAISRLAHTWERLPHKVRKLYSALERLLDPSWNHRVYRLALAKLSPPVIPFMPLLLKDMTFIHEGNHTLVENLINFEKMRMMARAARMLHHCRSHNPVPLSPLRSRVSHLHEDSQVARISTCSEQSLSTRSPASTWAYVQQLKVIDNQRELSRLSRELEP
# Rap guanine nucleotide exchange factor 4 (Homo sapiens), sequence (Q8WZA2 whole entry, looked up): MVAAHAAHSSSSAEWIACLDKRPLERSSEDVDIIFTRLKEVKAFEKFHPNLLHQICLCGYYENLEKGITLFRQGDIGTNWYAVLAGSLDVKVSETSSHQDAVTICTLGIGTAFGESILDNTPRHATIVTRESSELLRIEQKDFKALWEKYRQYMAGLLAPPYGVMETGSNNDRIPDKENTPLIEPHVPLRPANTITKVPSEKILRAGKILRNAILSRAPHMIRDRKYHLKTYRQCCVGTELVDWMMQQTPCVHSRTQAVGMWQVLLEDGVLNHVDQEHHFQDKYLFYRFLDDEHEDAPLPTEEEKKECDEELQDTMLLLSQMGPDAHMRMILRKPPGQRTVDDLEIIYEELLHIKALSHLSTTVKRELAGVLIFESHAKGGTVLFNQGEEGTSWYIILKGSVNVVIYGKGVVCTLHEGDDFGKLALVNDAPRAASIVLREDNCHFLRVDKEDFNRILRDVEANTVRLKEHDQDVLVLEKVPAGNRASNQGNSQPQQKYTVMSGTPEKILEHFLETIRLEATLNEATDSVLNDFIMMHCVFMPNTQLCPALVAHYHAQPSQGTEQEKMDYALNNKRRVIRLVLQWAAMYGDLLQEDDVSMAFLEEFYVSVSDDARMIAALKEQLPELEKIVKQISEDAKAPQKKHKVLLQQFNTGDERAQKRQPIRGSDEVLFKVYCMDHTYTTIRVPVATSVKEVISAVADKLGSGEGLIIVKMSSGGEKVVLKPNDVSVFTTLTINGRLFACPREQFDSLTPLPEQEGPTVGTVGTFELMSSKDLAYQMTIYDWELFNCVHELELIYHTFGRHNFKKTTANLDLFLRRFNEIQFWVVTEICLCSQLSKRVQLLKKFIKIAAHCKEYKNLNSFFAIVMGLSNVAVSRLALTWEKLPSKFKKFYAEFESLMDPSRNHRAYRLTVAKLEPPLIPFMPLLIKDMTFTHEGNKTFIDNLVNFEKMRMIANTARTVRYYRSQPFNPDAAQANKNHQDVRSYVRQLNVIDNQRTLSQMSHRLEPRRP
# Cytochrome P450 1A2 (Homo sapiens), sequence (P05177 whole entry, looked up): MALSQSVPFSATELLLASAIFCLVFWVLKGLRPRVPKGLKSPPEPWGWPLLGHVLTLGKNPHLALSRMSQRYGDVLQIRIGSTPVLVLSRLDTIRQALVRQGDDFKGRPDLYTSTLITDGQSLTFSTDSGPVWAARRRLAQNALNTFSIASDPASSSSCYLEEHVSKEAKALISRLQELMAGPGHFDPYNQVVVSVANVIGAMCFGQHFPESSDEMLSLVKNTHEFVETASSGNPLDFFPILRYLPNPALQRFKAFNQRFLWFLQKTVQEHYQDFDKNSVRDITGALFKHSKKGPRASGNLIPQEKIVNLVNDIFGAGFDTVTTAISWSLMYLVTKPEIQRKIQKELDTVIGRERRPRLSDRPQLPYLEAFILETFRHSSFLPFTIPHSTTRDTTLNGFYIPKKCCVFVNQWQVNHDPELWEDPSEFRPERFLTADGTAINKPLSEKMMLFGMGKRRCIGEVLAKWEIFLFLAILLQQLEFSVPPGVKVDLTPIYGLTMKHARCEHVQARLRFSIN
# Glutathione peroxidase 1 (Homo sapiens), sequence (P07203 whole entry, looked up): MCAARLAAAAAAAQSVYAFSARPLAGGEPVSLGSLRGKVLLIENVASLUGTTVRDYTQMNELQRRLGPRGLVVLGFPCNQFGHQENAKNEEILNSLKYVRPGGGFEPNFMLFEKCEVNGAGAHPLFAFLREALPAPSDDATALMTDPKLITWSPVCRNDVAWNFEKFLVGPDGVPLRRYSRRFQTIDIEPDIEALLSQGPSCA
# Ubiquitin carboxyl-terminal hydrolase 1 (Homo sapiens), sequence (O94782 whole entry, looked up): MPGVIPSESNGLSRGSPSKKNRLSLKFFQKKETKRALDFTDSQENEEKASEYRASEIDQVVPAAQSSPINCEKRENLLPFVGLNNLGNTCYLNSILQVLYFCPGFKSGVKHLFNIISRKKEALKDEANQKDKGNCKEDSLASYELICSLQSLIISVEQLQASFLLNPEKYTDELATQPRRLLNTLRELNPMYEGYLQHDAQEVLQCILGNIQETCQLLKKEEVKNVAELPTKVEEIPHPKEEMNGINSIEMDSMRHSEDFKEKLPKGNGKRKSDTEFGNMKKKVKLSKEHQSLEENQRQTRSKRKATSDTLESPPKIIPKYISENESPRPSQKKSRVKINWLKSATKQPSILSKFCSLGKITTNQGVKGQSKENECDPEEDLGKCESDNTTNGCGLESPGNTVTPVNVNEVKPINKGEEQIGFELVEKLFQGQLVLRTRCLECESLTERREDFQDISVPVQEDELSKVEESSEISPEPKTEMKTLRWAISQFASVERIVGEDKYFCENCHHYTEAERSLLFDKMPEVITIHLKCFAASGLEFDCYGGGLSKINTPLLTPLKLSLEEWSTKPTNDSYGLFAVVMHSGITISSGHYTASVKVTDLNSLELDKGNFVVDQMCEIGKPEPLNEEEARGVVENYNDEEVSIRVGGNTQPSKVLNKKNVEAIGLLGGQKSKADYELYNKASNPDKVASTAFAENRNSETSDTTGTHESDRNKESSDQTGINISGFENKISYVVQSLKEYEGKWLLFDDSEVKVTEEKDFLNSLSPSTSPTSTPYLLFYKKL
smiles,measurement,setting,value
CC(C)=CCCC1(C)C=Cc2c(O)c3c(c(CC=C(C)C)c2O1)OC12C(=CCCC1C(C)(C)O[C@@]2(C/C=C(\C)C(=O)O)C(=O)O)C3=O (stereo not given in full),Potency,[1],inactive
same,outcome,[2],inactive
same,outcome,[3],inactive
same,"activity change, negative = inhibition",[4]; at 57.5 µM (top of the series),7.82% (inactive)
same,max response,[4]; measured here: cell count channel max response,0.914%
same,max response,[4]; measured here: lipid channel max response,7.86%
same,Potency,[5],79.4 µM (active)
same,Potency,[6],19.2 µM (active)
same,Potency,[7],1.39 µM (active)
same,Potency,[8],158 µM (active)
same,Potency,[9],22.4 µM (active)
same,Potency,[10],inactive
same,Potency,[11],inactive
same,Potency,[12],inactive
same,Potency,[13],55.9 µM (active)
same,outcome,[14],inactive
same,outcome,[15],inactive
same,Potency,[16],inactive
N#Cc1ccccc1S(=O)(=O)N[C@H]1CO[C@H]2[C@@H]1OC[C@H]2OC(=O)Nc1ccc(Oc2ccccc2)cc1,Potency,[17],inactive
same,Potency,[6],inactive
same,Potency,[18],7.39 µM (active)
COc1ccc(-c2nc3cc(F)ccc3s2)cc1OC,"activity, negative = inhibition",[6],-4.14% [at 5.51 µM] (inactive)
same,"activity change, negative = inhibition",[7],-16.8% [at 12.7 µM] (inactive)
same,"activity change, negative = cytotoxicity",[10],-2.06% [at 4.93 µM] (inactive)
same,"activity change, negative = cytotoxicity",[11],0.919% [at 4.93 µM] (inactive)
same,Potency,[18],inactive
O=c1[nH]cnc2c1ncn2C1O[C@H](CO)[C@@H](O)[C@H]1O (stereo not given in full),Potency,[19],inactive
Cc1c(-c2ccc(O)cc2)nn(-c2ccc(O)cc2)c1-c1ccc(OCCN2CCCCC2)cc1,Potency,[20],12.6 µM (active)
same,Potency,[21],> 46 µM (inactive)
same,Potency,[22],> 46 µM (inactive)
same,Potency,[23],inactive
same,Potency,[6],inactive
same,Potency,[7],inactive
same,Potency,[10],inactive
same,Potency,[11],29.4 µM (active)
O=C(Nc1cccc2ccccc12)O[C@@H]1CO[C@H]2[C@@H]1OC[C@@H]2NS(=O)(=O)c1cccc2cccnc12,Potency,[6],inactive
Nc1ncnc2c1ncn2C1C[C@H](O)[C@@H](CO)O1 (stereo not given in full),Potency,[19],inactive
O=C(O)c1cccc(-c2cc(C(F)(F)F)ccc2Cl)c1,Potency,[17],inactive
same,Potency,[6],inactive
same,Potency,[24],inactive
same,Potency,[18],inactive
CC[C@@H](C)[C@H](NS(=O)(=O)c1cccc2ccccc12)C(=O)N[C@H](C=O)Cc1c[nH]c2ccccc12,Potency,[19],inactive
CO[C@H]1C[C@@H](O[C@@H]2/C(C)=C/C[C@@H]3C[C@@H](C[C@]4(CC[C@H](C)[C@@H](C5CCCCC5)O4)O3)OC(=O)[C@@H]3C=C(C)/C(=N/O)[C@H]4OC/C(=C\C=C\[C@@H]2C)[C@]43O)O[C@@H](C)[C@H]1O,Potency,[6],inactive
same,Potency,[12],inactive
same,Potency,[25],inactive
COc1cc(O)c2c(=O)cc(-c3ccc(OC)c(-c4c(O)cc(O)c5c(=O)cc(-c6ccc(O)cc6)oc45)c3)oc2c1,Potency,[1],inactive
same,Potency,[6],44.1 µM (active)
same,Potency,[24],11.2 µM (active)
same,Potency,[8],35.5 µM (active)
same,Potency,[9],112 µM (active)
same,Potency,[18],16.5 µM (active)
O=S(=O)(N[C@H]1CO[C@H]2[C@@H]1OC[C@@H]2n1nnnc1-c1ccc2c(c1)OCO2)c1ccc2ccccc2c1,Potency,[6],inactive
same,Potency,[18],inactive
CN(C)[C@@H]1C(=O)C(C(=O)NCN2CCCC2)=C(O)[C@@]2(O)C(=O)C3=C(O)c4c(O)cccc4[C@@](C)(O)[C@H]3C[C@@H]12,Potency,[6],9.61 µM (active)
same,Potency,[7],1.97 µM (active)
same,Potency,[10],inactive
same,Potency,[11],inactive
same,Potency,[12],inactive
CCCCC/C=C\C\C=C/C=C/C=C/[C@@H](SC[C@H](N)C(=O)NCC(=O)O)[C@@H](O)CCCC(=O)O,"activity change, negative = inhibition",[19],13.3% [at 0.59 µM] (inactive)
O=C(Nc1ccc(Oc2ccccc2)cc1)O[C@@H]1CO[C@H]2[C@@H]1OC[C@@H]2NS(=O)(=O)c1ccc(Cl)cc1,Potency,[6],inactive
